# From PubChem
# Luc counter = Kinase-Glo luciferase inhibition (counter-screen). Q27757. Kinase-Glo luciferase, ATP luminescence, 8 min. Potency, µM (highest dose often 38.3 µM), without a hit: top-dose activity change, negative = inhibition, most hits filed as inhibitors. 0.28% of 200,000 active; active = well fitted inhibition curve with a large enough effect; inconclusive = small, poorly fitted or top-dose-only effect; note: potency is the fitted concentration of half-maximal effect; nearly all actives have a fitted effect of over 60% in size
#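 Light output from Kinase-Glo luciferase with luciferin and 10 uM ATP in 50 mM imidazole pH 7.2, KCl, MgCl2, Tween 20, BSA; compound pin-delivered, 8-min ambient incubation, then luminescence read.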
# HPGD block = HPGD (human) dehydrogenase inhibition; P15428; purified HPGD, NADH fluorescence kinetic, PGE2 substrate; Potency, µM, for inactives: at the highest dose activity change, negative = inhibition, most hits filed as inhibitors; 4.3% of 150,000 active; AID 894; note: potency is the fitted concentration of half-maximal effect
# Target sequence (P15428 whole entry, looked up): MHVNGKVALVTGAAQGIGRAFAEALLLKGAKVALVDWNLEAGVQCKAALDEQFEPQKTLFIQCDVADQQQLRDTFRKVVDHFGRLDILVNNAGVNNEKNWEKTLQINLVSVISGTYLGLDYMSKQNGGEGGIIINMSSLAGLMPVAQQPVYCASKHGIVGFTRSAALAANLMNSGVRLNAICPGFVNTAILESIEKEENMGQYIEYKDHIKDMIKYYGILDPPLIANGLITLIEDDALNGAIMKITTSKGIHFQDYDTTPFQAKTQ
#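 NADH formation kinetics: reaction with 30 uM PGE2 and 1 mM NAD+ (final), 20 nM enzyme, Tris-HCl pH 8 with Tween 20, after 15 min compound preincubation at room temperature. Fluorescence change, last versus first of five reads.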
# PNC assembly inh = perinucleolar compartment assembly inhibition | activity change (PNC), negative = inhibition, % at 10 µM | AID 2417 | PC3M PTB-GFP, PNC prevalence imaging, 16 h; hits give low values | 3.1% of 140,000 active;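 active = readout at or below -70, meaning at least 70% loss of cells showing the perinucleolar compartment, a nuclear body marking cancer cells; inconclusive = readout between -30 and a set limit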;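 note: plate controls were DMSO wells for no effect and camptothecin positive control wells for full effect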
#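 Compounds are pinned in duplicate onto adhered PC3M cells stably expressing GFP-tagged PTB and incubated 16 h at 37 C. Cells are then fixed, nuclei stained with Hoechst, and PNC-positive cells counted.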
# ALDH1A1 inh = ALDH1A1 (human) enzyme inhibition; Purified ALDH1A1, NADH fluorescence, propionaldehyde substrate; Potency, µM (doses to about 75.3 µM), inactives show at the top dose activity, negative = inhibition, most hits filed as inhibitors; 7.3% of 220,000 active; AID 1030;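 note: potency is the fitted concentration of half-maximal effect; plate controls were no enzyme wells and a reference inhibitor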
# IMPase inh = cell-permeable inhibitors of inositol monophosphatase (IMPase). 120,000 tested, under 10 active. inhibition (IP1 accumulation), % at 46.1 µM. P97697. CHO-M1 cells, IP1 accumulation, HTRF TR-FRET ratio; active = well fitted curve in the direction sought with a large enough effect in the signal ratio, not every such curve was filed as active; inconclusive = small, poorly fitted or top-dose-only effect, or a change in a side signal; inactive = no such curve, though single readings can be large or run the other way; the % refers to the signal ratio;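 note: cells stimulated with carbachol in lithium chloride buffer; plate controls were DMSO basal wells for no effect and reference inhibitor wells for full effect; higher means more IMPase inhibition seen as more IP1 and lower FRET ratio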
# Target sequence (P97697 whole entry, looked up): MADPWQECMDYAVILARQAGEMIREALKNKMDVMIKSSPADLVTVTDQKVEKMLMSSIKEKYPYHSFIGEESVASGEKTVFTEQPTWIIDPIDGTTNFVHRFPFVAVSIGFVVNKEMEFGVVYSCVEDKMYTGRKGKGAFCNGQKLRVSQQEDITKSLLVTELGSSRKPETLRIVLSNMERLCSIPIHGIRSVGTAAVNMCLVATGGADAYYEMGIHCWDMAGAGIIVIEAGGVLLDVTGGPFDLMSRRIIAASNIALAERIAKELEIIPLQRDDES
#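 Carbachol-driven Gq signalling in CHO-M1 cells (2000/well) generates IP1. Compounds that block IMPase raise IP1 and so reduce the FRET signal from Eu-anti-IP1 and d2-IP1 after a 10 min room-temperature lysis.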
# LMNA splice mod = LMNA splicing modulation. Potency, µM (series often up to 46.1 µM), for the others: at the top dose ratio change, negative = inhibition, actives largely listed as inhibitors. AID 1487. HeLa LMNA splicing GFP/RFP minigene ratio, 48 h. 0.01% of 200,000 active; active = well fitted inhibition curve with a large enough effect in the signal ratio, with a control signal flat, not every such curve was filed as active; inconclusive = small, poorly fitted or top-dose-only effect, or effect the other way, or a change in a side signal; the % refers to the signal ratio; note: potency is the fitted concentration of half-maximal effect
#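 S3 HeLa stable clones carrying a lamin A-EGFP splicing minigene plus DsRed2 were seeded at 600 cells/well in Opti-MEM with 2% FBS, pin-dosed and incubated 48 h at 37°C. Acumen cytometry (488 nm) gave the GFP/RFP total-intensity ratio.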
# The depositor's hits bear a star; ? = inconclusive; · = not tested or not shown; [ ] = remark or other dose. Only some compounds are listed: those with a hit (about 10% of all), similar ones and a draw of the others. Unless noted, calls come from the whole dose curve; as a rule, active = well fitted inhibition curve with a large enough effect (not every such curve was filed as active); inconclusive = small, poorly fitted or top-dose-only effect, or another doubt; inactive = no such curve, though single readings can be large or run the other way. Unless noted, % is set by controls: 0 for no effect and ±100 for the full control effect.
SMILES,Luc counter,HPGD block,PNC assembly inh,ALDH1A1 inh,IMPase inh,LMNA splice mod
CCC1CCc2nc3sc(C(=O)Nc4cccc(F)c4)c(N)c3cc2C1 (stereo not given),·,·,·,·,-4,·
Cc1cc(C(C)(C)C)c(OCCCN2CCOCC2)c(C(C)(C)C)c1,-1%[7.66 µM],-8%,·,0%[13.5 µM],·,·
CC(=O)NCCNc1nc(-c2ccccc2C(F)(F)F)nc2ccccc12,4%,-17%,·,15%,·,-4%
Cc1cccc(NC(=O)c2cc(NC(=O)C3CC=CCC3C(=O)O)ccc2N2CCOCC2)c1 (stereo not given),2%,-3%,?,3.2µM*,-7,-12%
O=C(Nc1ccccc1)N1N=C(c2cccs2)CC1c1cccs1 (stereo not given),-1%,?,-102*,?,·,?
COc1ccc(N2C(=O)C3CC(C)=C(C)CC3C2=O)c(OC)c1 (stereo not given),3%,-3%,16,10%,6,0%
CCCCOc1ccc(C(=O)N2CCC(C)CC2)cc1,2%,1µM*,17,-10%,-14,6%
Nc1nc(Cl)nc2c1ncn2[C@@H]1O[C@H](CO)[C@H](O)[C@H]1O,-2%,-8%,·,-6%,·,?
CC(C)(C)OC(=O)NCCCCCc1nnc(SCC(=O)Nc2cccc(Cl)c2)o1,3%,14µM*,-10,?,12,?
O=C1C=C(c2cccs2)C[C@H](c2ccccc2)[C@H]1n1nnc([N+](=O)[O-])n1,1%,-15%,?,7.9µM*,-12,?
CCOC(=O)C1=C(Cc2ccc(Cl)cc2)C(=O)c2ccccc2C1=O,-9%,3.5µM*,51,?,-4,?
CCc1ccccc1N(C)C(=O)c1cn(-c2cccc(OC)c2)c(=O)c2ccccc12,·,·,·,·,·,1%[46 µM]
CCN(CC)S(=O)(=O)c1ccc2c(c1)nc(CCC(=O)O)n2C,·,·,·,11µM*,·,-3%[46 µM]
Cc1ccc(C)c(N2CCN(C(=O)CSc3ccsc3[N+](=O)[O-])CC2)c1,4%,?,-17,11µM*,3,?
CCCN1C(=O)/C(=C/c2nc3ccccc3c(=O)[nH]2)c2ccccc21,1%,-5%,-20,2.5µM*,·,10%
CC(=O)c1cccc2c(O)c(C3=Nc4ccccc4C3=O)[nH]c12,?,14µM*,-22,?,59,?
CC1CCCN(S(=O)(=O)c2ccc(N3CCCCS3(=O)=O)cc2)C1 (stereo not given),·,·,·,·,·,3%[46 µM]
CCC1(c2ccc(Cl)cc2)NC(=S)N(c2ccccc2)N1 (stereo not given),-1%,-17%,-10,13µM*,-1,-6%
O=C(Oc1ccc(OC(=O)c2ccco2)c(S(=O)(=O)c2ccc(Br)cc2)c1)c1ccco1,-1%,28µM*,-100*,?,7,?
Cc1c(Cl)sn(-c2ccc(Cl)cc2)c1=O,-2%,·,·,1.8µM*,·,·
CN(C)c1ccc(NC(=O)c2cccc(N3C(=O)CCC3=O)c2)cc1,4%,-12%,-8,19µM*,?,?
COc1ccc(/C=N/NC(=O)CSc2n[nH]c(=O)[nH]c2=O)cc1,5%,20µM*,4,-15%,?,-6%
CC(C)C(OC(=O)c1ccco1)C(=O)NC1CCCCC1 (stereo not given),-3%,-3%,6,9%,-6,12%
O=C(O)/C=C/C(=O)Nc1ccc2c(c1)NC(=O)CO2,-1%,·,·,22µM*,·,·
CC1(C)Cc2nc3oc4c(=S)nc[nH]c4c3cc2CO1,-7%,28µM*,-10,3.2µM*,?,-12%
SMILES,Luc counter,HPGD block,PNC assembly inh,ALDH1A1 inh,IMPase inh,LMNA splice mod
Cc1cc(N)n(-c2ncnc3scc(-c4ccc(Cl)cc4)c23)n1,-1%,-8%,41,?,-1,-17%
CCOc1ccc(CNC(=O)Cn2c(=O)c3cccn3c3ccc(F)cc32)cc1OC,·,·,·,·,·,6%[46 µM]
Nc1cnn([C@@H]2O[C@H](CO)[C@@H](O)[C@H]2O)c(=O)n1,·,-8%,·,?,·,·
COc1ccc(-c2cc3c(nn2)-c2ccccc2C3=O)cc1,5µM*,·,·,6%,·,9%[46 µM]
CCNc1ncc2nc(-c3cc(F)cc(F)c3)c(=O)n(C[C@H]3CCCO3)c2n1,·,·,·,?,·,4%
CCOC(=O)C1=C(c2ccccc2)NC(SCC(=O)NC2CCCCC2)=C(C#N)C1c1ccco1 (stereo not given),0%,-28%,30,18µM*,4,4%
CCN(CC)S(=O)(=O)c1ccc(Cl)c(C(=O)Oc2cccc(-c3cnc4ccccc4n3)c2)c1,-5%,-4%,-6,5%,-4,?
CCCC1CC(C)(C(=O)CSc2n[nH]c(-c3ccccc3)n2)OC1=O (stereo not given),3%,-30%,-8,10µM*,-6,-16%
N/C(=N\OC(=O)c1ccco1)c1ccc(Br)cc1,-14%,-11%,-14,3.2µM*,12,?
Cn1c(=O)c2c(nc(Cc3ccccc3)n2CC(=O)O)n(C)c1=O,-1%[7.66 µM],-5%,·,6%[13.5 µM],·,·
CCOc1ccccc1NC(=O)CCN1CCN(S(=O)(=O)c2ccc(Br)cc2)CC1,-3%,-14%,-107*,-8%,-9,-17%
COc1ccc(OC)c(-n2cnc3cc(C(=O)NCCCN4CCOCC4)ccc32)c1,-5%,25µM*,-16,-2%,1,-11%
Nc1cccn2c(-c3ccc(Cl)c(Cl)c3)cnc12,-5%,·,·,25µM*,·,-2%[46 µM]
C=CCn1c(O)c(N=NC(=S)Nc2cccc(OC)c2)c2ccccc21,1%,-21%,24,?,·,?
O=C(COC(=O)c1cnc(Cl)c(Cl)c1)NCc1cccs1,0%,·,·,20µM*,·,17%[46 µM]
CCn1c(=N)n(CC(=O)c2cccc([N+](=O)[O-])c2)c2ccccc21,0%,-1%,-6,-6%,·,2%
N#Cc1ccc(NC(=O)N2CCC(c3nc4c(nnn4Cc4cccc(Cl)c4)c(=O)[nH]3)CC2)cc1,1%,14µM*,-24,-11%,-2,?
COc1cc(OC)cc(C(=O)NCCc2csc(-c3ccc(C(F)(F)F)cc3)n2)c1,·,·,·,·,·,-21%[46 µM]
Cn1nnnc1SCC(=O)c1ccco1,-3%,-9%,2,40µM*,10,4%
CC[C@H](CC[C@H](C)[C@@H]1CC[C@@H]2[C@H]3CC=C4C[C@@H](O)CC[C@]4(C)[C@H]3CC[C@]21C)C(C)C,4%[17.1 µM],-4%,·,-3%[20.9 µM],-5[20.6 µM],-11%
CC1CCN(c2cc(=O)n(C3CCCCC3)c(=O)[nH]2)CC1,2%,-6%,-30,-7%,-9,1%
COc1ccccc1Cc1nc2ccccc2nc1SCC(=O)NCc1ccc(F)cc1,·,·,·,·,·,14%[46 µM]
CCC(=O)Nc1nc2ccc(S(C)(=O)=O)cc2s1,2%,-13%,-100*,2%,-7,-5%
CCOC(=O)c1c(N)sc(C(=O)OC)c1C,6%,·,·,?,·,·
O=C(O)/C=C\C(=O)Nc1ccc2c(c1)-c1ccccc1C2,0%[7.66 µM],-13%,·,-9%[13.5 µM],·,·
